The results in this text go back to PubChem BioAssay (NCI).

Common to all, as to experiment: NCI-60 one-dose screen, 48 h (100 = growth as untreated, 0 = no growth, -100 = all killed)
One assay concerns NCI-H23 lung. Conditions: 10 µM unless noted.
The test system of the next assay is NCI-H226 lung. Conditions: 10 µM unless noted.
The next assay deals with NCI-H322M lung. Conditions: 10 µM unless noted.
The test system of another assay is HOP-62 NSCLC. Conditions: 10 µM unless noted.
In a further assay the test system is NCI-H460 lung. Conditions: 10 µM unless noted.
The test system of another assay is HOP-92 NSCLC. Conditions: 10 µM.
The test system of another assay is NCI-H522 lung. Conditions: 10 µM unless noted.
The subject of the next assay is A549/ATCC NSCLC. Conditions: 10 µM unless noted.
The subject of another assay is 786-0 renal. Conditions: 10 µM unless noted.
The next assay relates to COLO 205 colon. Conditions: 10 µM unless noted.
In a further assay the test system is DU-145 prostate. Conditions: 10 µM unless noted.
The test system of a further assay is K-562 leukemia. Conditions: 10 µM unless noted.
In the next assay the test system is MALME-3M melanoma. Conditions: 10 µM unless noted.
The next assay concerns MDA-MB-231 breast. Conditions: 10 µM unless noted.
In a further assay the test system is SF-268 CNS. Conditions: 10 µM unless noted.
The test system of another assay is SF-295 CNS. Conditions: 10 µM unless noted.
The next assay concerns SF-539 CNS. Conditions: 10 µM unless noted.
For another assay, the system named is UACC-257 melanoma. Conditions: 10 µM unless noted.

Molecules are shown by their SMILES. This is part of a sample that, as a whole, favours compounds with a hit. Of some 83,000 tested, about 20% had one in any assay.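 Plates (96-well) were seeded with cells, treated with compound at one concentration, and incubated for 48 hours before percent growth was determined.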 Values without a mark were called inactive. The source made the active and inactive calls. Rule for the calls: active = growth percent below 10; inactive = the rest.

`CCn1c(SCC(=O)Nc2cccc(C(=O)/C=C/c3cc(OC)c(OC)c(OC)c3)c2)nc2ccccc2c1=O`: the growth was -17.1% (active) in the assay on NCI-H23 lung; 11.5% with NCI-H226 lung; 54.4% in the assay on NCI-H322M lung; 53.8% in the assay on HOP-62 NSCLC; 2.34% (active) in the assay with NCI-H460 lung; 34.6% with HOP-92 NSCLC. The growth was 38% in the assay on NCI-H522 lung; 41.1% with A549/ATCC NSCLC; 30.2% in the assay with 786-0 renal; 102% with COLO 205 colon; 13.9% with DU-145 prostate; 13.4% with K-562 leukemia. Further, the growth in the assay with MALME-3M melanoma is 61.8%; with MDA-MB-231 breast, 23.4%; in the assay on SF-268 CNS it was 37.7%; in the assay on SF-295 CNS, 75%; with SF-539 CNS it was 24%; in the assay on UACC-257 melanoma it was 67.7%.

Consider `Nc1ncc(-c2ccc3ncnc(N4CCc5cc(F)c(F)cc54)c3c2)cn1`, for which the growth with NCI-H23 lung was 38.3%; in the assay with NCI-H226 lung, 29.1%; in the assay with NCI-H322M lung, 33.1%; with HOP-62 NSCLC it was 13.4%; with NCI-H460 lung, 18.9%; in the assay on HOP-92 NSCLC, -7.6% (active). The growth was 34% in the assay on NCI-H522 lung; 15.6% in the assay with A549/ATCC NSCLC; 14.2% with 786-0 renal; 43.6% in the assay with COLO 205 colon; 26% in the assay on DU-145 prostate; 48.7% in the assay with K-562 leukemia. Besides, the growth was 17.4% in the assay on MALME-3M melanoma; 26.9% with MDA-MB-231 breast; 29.5% in the assay with SF-268 CNS; 20.7% in the assay with SF-295 CNS; 18.9% with SF-539 CNS; 45% in the assay with UACC-257 melanoma.

With `Cn1ccnc1C(=O)/C=C/c1ccc(NC(=O)c2ccc(F)cc2)cc1`, the growth was 13.4% in the assay on NCI-H23 lung; 45.3% with NCI-H226 lung; 46.3% with NCI-H322M lung; 64.5% in the assay on HOP-62 NSCLC; -19.7% (active) in the assay on NCI-H460 lung; 47.2% in the assay with HOP-92 NSCLC. Besides, the growth in the assay with NCI-H522 lung was 17.4%; in the assay with A549/ATCC NSCLC, 34.8%; in the assay on 786-0 renal it was 22.1%; with COLO 205 colon, 75.4%; in the assay with DU-145 prostate it was 9.78% (active); in the assay on K-562 leukemia it was 15%. The growth in the assay with MALME-3M melanoma was 87.8%; with MDA-MB-231 breast, 22.1%; in the assay on SF-268 CNS it was 21.8%; in the assay on SF-295 CNS, 52.5%; with SF-539 CNS, -3.29% (active); in the assay with UACC-257 melanoma, 84.2%.

Regarding `Cn1ccnc1C(=O)/C=C/c1ccc(CNC(=O)c2ccc(S(F)(F)(F)(F)F)cc2)cc1`, the growth in the assay with NCI-H23 lung was 3.4% (active); with NCI-H226 lung it was 27%; with NCI-H322M lung, 7.63% (active); with HOP-62 NSCLC it was 17.5%; in the assay with NCI-H460 lung it was -18.1% (active); in the assay with HOP-92 NSCLC, 74.3%. The growth was 29.5% in the assay with NCI-H522 lung; 16% with A549/ATCC NSCLC; 13.1% in the assay on 786-0 renal; 41.8% in the assay with COLO 205 colon; 13.8% in the assay with DU-145 prostate; 18.9% in the assay with K-562 leukemia. Also, the growth in the assay with MALME-3M melanoma is 89.9%; with MDA-MB-231 breast, 5.17% (active); in the assay with SF-268 CNS, 6.38% (active); in the assay with SF-295 CNS, 26.8%; with SF-539 CNS, -36% (active); in the assay on UACC-257 melanoma, 89.9%.

With `COc1cccc(O)c1/C=C(/C)c1ccc2c(OC)cccc2[o+]1`, the growth in the assay on NCI-H23 lung was 103%; with NCI-H226 lung, 105%; in the assay with NCI-H322M lung, 103%; with HOP-62 NSCLC, 92.5%; in the assay with NCI-H460 lung it was 109%; with HOP-92 NSCLC it was 104%. Further, the growth in the assay with NCI-H522 lung is 98.5%; in the assay with A549/ATCC NSCLC, 107%; in the assay with 786-0 renal, 101%; in the assay on COLO 205 colon it was 117%; in the assay with DU-145 prostate, 111%; in the assay on K-562 leukemia it was 95.6%. Moreover, the growth was 96.8% in the assay with MALME-3M melanoma; 101% in the assay with MDA-MB-231 breast; 100% in the assay with SF-268 CNS; 99.1% in the assay on SF-295 CNS; 93.2% in the assay on SF-539 CNS; 118% in the assay on UACC-257 melanoma.

As for `COc1c(N2CC3CCCNC3C2)c(F)cc2c(=O)c(C(=O)N/N=C/c3ccc(N(C)C)cc3)cn(C3CC3)c12` (centres undefined), the growth in the assay on NCI-H23 lung was 69.1%; in the assay with NCI-H226 lung, 98.5%; in the assay with NCI-H322M lung, 93.6%; in the assay with HOP-62 NSCLC, 91.9%; in the assay on NCI-H460 lung it was 78.3%; in the assay on HOP-92 NSCLC, 69.5%. Also, the growth in the assay with NCI-H522 lung is 73%; in the assay on A549/ATCC NSCLC, 88.7%; with 786-0 renal it was 37.7%; with COLO 205 colon, 104%; in the assay with DU-145 prostate, 73.6%; with K-562 leukemia, -10% (active). For the same compound, the growth in the assay on MALME-3M melanoma is 92.9%; in the assay with MDA-MB-231 breast, 69.1%; with SF-268 CNS, 85.5%; with SF-295 CNS it was 95%; with SF-539 CNS it was -8.68% (active); with UACC-257 melanoma, 106%.

For `CCCCCc1ccc(S(=O)(=O)Nc2cccc(-c3csc(NC(=O)CCCCCN4CCN(CCO)CC4)n3)c2)cc1`, the growth with NCI-H23 lung was 81.1%; in the assay on NCI-H226 lung it was 92.7%; in the assay on NCI-H322M lung, 87.5%; in the assay with HOP-62 NSCLC it was 85.1%; with NCI-H460 lung, 23.9%; in the assay with HOP-92 NSCLC, 62.7%. The growth is 77.2% in the assay on NCI-H522 lung; 74.5% with A549/ATCC NSCLC; 68.3% in the assay with 786-0 renal; 72.8% with COLO 205 colon; 83% in the assay with DU-145 prostate; -21.3% (active) with K-562 leukemia. Moreover, the growth in the assay on MALME-3M melanoma is 29.8%; with MDA-MB-231 breast, 75.7%; in the assay with SF-268 CNS it was 83.2%; in the assay on SF-295 CNS it was 91.5%; in the assay with SF-539 CNS, 67.3%; with UACC-257 melanoma, 86.7%.

For `O=C(NNc1nc2cc(F)c(F)cc2n2c(CN3CC4CNCC4C3)ccc12)c1ncccn1` (centres undefined), the growth in the assay on NCI-H23 lung is 26%; in the assay with NCI-H226 lung, 10.6%; in the assay with NCI-H322M lung it was 27.8%; with HOP-62 NSCLC, 0.597% (active); with NCI-H460 lung, 2.27% (active); in the assay with HOP-92 NSCLC, 20.2%. The growth in the assay with NCI-H522 lung is 0.166% (active); in the assay on A549/ATCC NSCLC it was 15.2%; in the assay with 786-0 renal, 9.75% (active); with COLO 205 colon, 9.36% (active); with DU-145 prostate it was 24%; with K-562 leukemia, 9.16% (active). Moreover, the growth in the assay with MALME-3M melanoma is 10.3%; in the assay on MDA-MB-231 breast it was 38.7%; in the assay with SF-268 CNS, 19.7%; with SF-295 CNS it was -14.5% (active); with SF-539 CNS, 6.72% (active); in the assay on UACC-257 melanoma, 8.25% (active).
